In PubChem BioAssay (NCI):
Values joined by “and” are separate entries in the source; they are usually repeats but may differ in a detail not shown here. Identical values can stand only once. The panel holds about 79,000 compounds, 15% with a hit somewhere; the sample as a whole holds those more often. Some compounds were tested as several samples or in several runs, with calls that do not always agree. Active and inactive are the calls of the source. Rule as the data show it: active = growth inhibition above about 70%; inactive = the rest.

Legend:
[1] = NCI Yeast Anticancer Drug Screen. Data for the rad50 strain (AID 155);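 also: 0% = growth of vehicle-only cultures of the same strain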; settings: S. cerevisiae rad50 strain growth inhibition, stronger effect = higher value
Procedure, shortened: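 Cells are treated with compound, grown, and their growth is then scored against vehicle-only cultures of the same repair-deficient yeast strain.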

[2] = NCI Yeast Anticancer Drug Screen. Data for the mec2-1 strain (AID 157); settings: S. cerevisiae mec2-1 strain, stronger effect = higher value
Procedure, shortened: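 mec2-1 yeast strain, carrying an alteration in DNA damage repair or cell cycle control, was exposed to compounds; growth inhibition was measured relative to vehicle-treated controls.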

[3] = NCI Yeast Anticancer Drug Screen. Data for the sgs1 mgt1 strain (AID 161);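 also: 0% = growth of cultures given vehicle only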; settings: S. cerevisiae sgs1 mgt1 strain, stronger effect = higher value
Procedure, shortened: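 Percent growth inhibition was derived by comparing compound-exposed mutant yeast with vehicle-exposed cultures. The strain carries alterations in DNA damage repair.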

[4] = NCI Yeast Anticancer Drug Screen. Data for the cln2 rad14 strain (AID 165);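 also: 0% = growth equal to vehicle treated cultures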; settings: S. cerevisiae cln2 rad14 strain, stronger effect = higher value
Procedure, shortened: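 Yeast carrying cln2 and rad14 alterations (cell cycle control and DNA damage repair) were exposed to compounds. Growth inhibition was measured against vehicle-treated controls.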

[5] = NCI Yeast Anticancer Drug Screen. Data for the bub3 strain (AID 167); settings: S. cerevisiae bub3 mutant strain, stronger effect = higher value
Procedure, shortened: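 Part of a panel of yeast mutants defective in DNA damage repair or cell cycle regulation. Each strain is grown with compound, and inhibition is calculated relative to solvent-treated cultures.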

[6] = NCI Yeast Anticancer Drug Screen. Data for the mlh1 rad18 strain (AID 175); settings: S. cerevisiae mlh1 rad18 strain growth inhibition, stronger effect = higher value
Procedure, shortened: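 Growth inhibition of the yeast strain was measured after compound exposure and expressed relative to vehicle-treated controls. The strain carries defined defects in DNA damage repair.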

[7] = at 5.0 µM (retest, dose inferred, filed as 0.5)
[8] = at 50.0 µM (retest, dose inferred, filed as 5.0)

Measured: growth inhibition

Nc1ncnc2c1ncn2C1SC(CO)C(O)C1O (centres undefined)
inactive: [1]; [7] 0% | [1]; [8] 8% | [1]; at 50.0 µM 4.35% and 13.3% and 42.6% | [2]; [7] -6% | [2]; [8] 5% | [2]; at 50.0 µM 32.3% and 4.55% and -7.25% | [3]; [7] 0% | [3]; [8] 7% | [3]; at 50.0 µM 3.2% and 3.55% and 36.1% | [4]; [7] -4% | [4]; [8] -4% | [4]; at 50.0 µM 11.2% and 44.8% and 2.35% | [5]; [7] -3% | [5]; [8] -7% | [5]; at 50.0 µM -21.4% and -3.85% and -4.3% | [6]; [7] 13% | [6]; [8] 25% | [6]; at 50.0 µM 14.7% and 4.75% and -3.25%

N#CC1(C2SCCS2=O)C2=C(C(=O)c3ccccc3C2=O)N2CCCC21 (centres undefined)
active: [1]; at 50.0 µM 76.8% | [2]; at 50.0 µM 77.2% | [3]; at 50.0 µM 83.8% | [5]; [8] 80% | [5]; at 50.0 µM 70.2% | [6]; at 50.0 µM 89.9%
inactive: [1]; [7] 17% | [1]; [8] 56% | [2]; [7] 14% | [2]; [8] 49% | [3]; [7] 23% | [3]; [8] 67% | [4]; [7] 14% | [4]; [8] 40% | [4]; at 50.0 µM 43.2% | [5]; [7] 33% | [6]; [7] 17% | [6]; [8] 67%

Cc1cc(NS(=O)(=O)c2ccc(N=Nc3cc(N=Nc4ccc(S(=O)(=O)Nc5cc(C)nc(C)n5)cc4)c4c(NC(=O)C(Cl)Cl)cccc4c3OC(=O)C(Cl)Cl)cc2)nc(C)n1 (tested in a mixture with another compound)
-21.5% (inactive) and 77.2% (active): [5]; at 50.0 µM
active: [1]; [8] 76% | [2]; [8] 92% | [3]; [8] 79% | [4]; [8] 80% | [5]; [8] 90% | [6]; [8] 70%
29.9% (inactive) and 73.2% (active): [1]; at 50.0 µM
inactive: [1]; [7] 16% | [2]; [7] 15% | [3]; [7] 8% | [3]; at 50.0 µM -23.1% and 69.2% | [4]; [7] 16% | [4]; at 50.0 µM -3.85% and 41.8% | [5]; [7] 21% | [6]; [7] 21%
-17.1% (inactive) and 81.5% (active): [2]; at 50.0 µM
-56.5% (inactive) and 81.5% (active): [6]; at 50.0 µM

O=S(c1cc(Br)ccc1O)c1cc(Br)ccc1O
active: [1]; [8] 99% | [1]; at 50.0 µM 99.3% | [2]; [8] 100% | [2]; at 50.0 µM 99.7% | [3]; [8] 99% | [3]; at 50.0 µM 99% | [4]; [8] 99% | [4]; at 50.0 µM 99.3% | [5]; [8] 99% | [5]; at 50.0 µM 99.3% | [6]; [7] 80% | [6]; [8] 100% | [6]; at 50.0 µM 99.5%
inactive: [1]; [7] 31% | [2]; [7] 49% | [3]; [7] 69% | [4]; [7] 39% | [5]; [7] 23%

c1ccc(-c2nc3ccccc3[nH]2)cc1
inactive: [1]; [7] 1% | [1]; [8] 28% | [1]; at 50.0 µM 6.4% and 34.6% | [2]; [7] -3% | [2]; [8] 19% | [2]; at 50.0 µM -5.55% and 5.3% | [3]; [7] -11% | [3]; [8] 29% | [3]; at 50.0 µM -8.85% and 1% | [4]; [7] 4% | [4]; [8] 39% | [4]; at 50.0 µM -50.4% and -4.4% | [5]; [7] 0% | [5]; [8] 24% | [5]; at 50.0 µM -13.2% and -5.15% | [6]; [7] 0% | [6]; at 50.0 µM -0.55% and 43%
active: [6]; [8] 74%

c1ccc(-c2cnc(-c3ccc(-c4ncc(-c5ccccc5)o4)cc3)o2)cc1
inactive: [1]; [7] -13% | [1]; [8] -8% | [1]; at 50.0 µM -8.4% | [2]; [7] -6% | [2]; [8] -17% | [2]; at 50.0 µM -27.4% | [3]; [7] -23% | [3]; [8] -11% | [3]; at 50.0 µM -47.8% | [4]; [7] -11% | [4]; [8] -10% | [5]; [7] 0% | [5]; [8] 5% | [5]; at 50.0 µM -32.6% | [6]; [7] 5% | [6]; [8] -10% | [6]; at 50.0 µM -20.6%
active: [4]; at 50.0 µM 91%

Fc1ccc(/C=C2\COCC3=C2NC(=S)NC3c2ccc(F)cc2)cc1 (centres undefined)
active: [1]; [8] 98% | [1]; at 50.0 µM 88.6% | [2]; [8] 99% | [2]; at 50.0 µM 93% | [3]; [7] 72% | [3]; [8] 99% | [3]; at 50.0 µM 91.2% | [4]; [8] 99% | [4]; at 50.0 µM 90.5% | [5]; [7] 77% | [5]; [8] 100% | [5]; at 50.0 µM 90.7% | [6]; [8] 98% | [6]; at 50.0 µM 90.7%
inactive: [1]; [7] 32% | [2]; [7] 28% | [4]; [7] 59% | [6]; [7] 26%

COc1ccc(/C=C/C(=O)CCN2CCN(CCC(=O)/C=C/c3ccc(OC)cc3)CC2)cc1
active: [1]; [8] 99% | [1]; at 50.0 µM 81.7% | [2]; [8] 99% | [2]; at 50.0 µM 90.7% | [3]; [8] 99% | [3]; at 50.0 µM 90.2% | [4]; [8] 99% | [5]; [8] 99% | [5]; at 50.0 µM 87% | [6]; [8] 98% | [6]; at 50.0 µM 91.5%
inactive: [1]; [7] 16% | [2]; [7] -15% | [3]; [7] -4% | [4]; [7] -20% | [4]; at 50.0 µM 29.9% | [5]; [7] -59% | [6]; [7] -5%

Cc1ccccc1N=Nc1ccc(N=Nc2ccc(N)nc2N)c(C)c1
inactive: [1]; [7] 2% | [1]; [8] -23% | [1]; at 50.0 µM 31.2% | [2]; [7] -19% | [2]; [8] 17% | [2]; at 50.0 µM 62.1% | [3]; [7] -1% | [3]; [8] 11% | [3]; at 50.0 µM 10.1% | [4]; [7] -4% | [4]; [8] -27% | [4]; at 50.0 µM 15.3% | [5]; [7] -3% | [5]; [8] 9% | [6]; [7] -2% | [6]; [8] -29% | [6]; at 50.0 µM 28.9%
active: [5]; at 50.0 µM 82.2%

NC(=O)NC(=O)C(Cc1ccc(Cl)cc1)c1ccccc1 (centres undefined)
inactive: [1]; [7] -1% | [1]; [8] 17% | [1]; at 50.0 µM -15% | [2]; [7] -6% | [2]; [8] 8% | [2]; at 50.0 µM -13.2% | [3]; [7] 1% | [3]; [8] 7% | [3]; at 50.0 µM -5.75% | [4]; [7] 4% | [4]; [8] 19% | [4]; at 50.0 µM -65.7% | [5]; [7] 6% | [5]; [8] 20% | [5]; at 50.0 µM -52.6% | [6]; [7] -13% | [6]; [8] 5% | [6]; at 50.0 µM 2.15%

Nc1cc(F)c2c(c1)Cc1ccccc1-2
active: [1]; [8] 95% | [1]; at 50.0 µM 84.3% | [3]; [8] 84% | [3]; at 50.0 µM 82.7% | [5]; [8] 92% | [5]; at 50.0 µM 71% | [6]; [8] 97%
inactive: [1]; [7] 1% | [2]; [7] -3% | [2]; [8] 60% | [2]; at 50.0 µM 39.2% | [3]; [7] -6% | [4]; [7] 8% | [4]; [8] 32% | [4]; at 50.0 µM 23.7% | [5]; [7] 9% | [6]; [7] 12% | [6]; at 50.0 µM 58.1%

Oc1ccc(C(O)(c2ccccc2)c2ccccc2)cc1
60% (inactive) and 95% (active): [6]; [8]
88.5% (active) and 69.3% (inactive): [6]; at 50.0 µM
inactive: [1]; [7] 45% and 42% | [2]; [7] 51% and 25% | [3]; [7] -30% and 35% | [4]; [7] 45% and 29% | [5]; [7] 21% and 36% | [6]; [7] 40% and 45%
59% (inactive) and 89% (active): [2]; [8]
30% (inactive) and 89% (active): [3]; [8]
90.2% (active) and 59.2% (inactive): [5]; at 50.0 µM
92% (active) and 48.6% (inactive): [3]; at 50.0 µM
active: [1]; at 50.0 µM 88.8% and 71.1% | [2]; at 50.0 µM 91.2% and 89.2%
57% (inactive) and 91% (active): [1]; [8]
48% (inactive) and 94% (active): [5]; [8]
89.9% (active) and 65.8% (inactive): [4]; at 50.0 µM
63% (inactive) and 90% (active): [4]; [8]

O=Nc1ccc(C=C2C(=O)C=CC2=O)cc1
active: [1]; [7] 94% | [1]; [8] 98% | [1]; at 50.0 µM 99.5% | [2]; [7] 99% | [2]; [8] 99% | [2]; at 50.0 µM 99.7% | [3]; [7] 94% | [3]; [8] 99% | [3]; at 50.0 µM 99.4% | [4]; [7] 72% | [4]; [8] 98% | [4]; at 50.0 µM 99% | [5]; [7] 84% | [5]; [8] 99% | [5]; at 50.0 µM 99.4% | [6]; [7] 97% | [6]; [8] 98% | [6]; at 50.0 µM 99.5%
